The text below walks through data of PubChem BioAssay.

Calls of active or inactive are those of the source. Unless noted, no rule for the calls is given here.

Experiment [1] can be described thus: compound effects on lung adenocarcinoma cell viability – A549, calcein-AM fluorescence, 48 h, basal, profiling panel (AID 1162). Also: test concentration not given here. The conditions noted are these: higher = more signal.
Experiment [2] can be described thus: compound effects on differentiated 3T3-L1 adipocyte viability – cell-based, 3T3-L1 adipocytes, calcein-AM fluorescence, 48 h, basal, profiling panel (AID 1163). Also: test concentration not given here. Particulars: 3T3-L1 adipocytes viability, higher = more signal.
Experiment [3] can be described thus: compound effects on hepatocellular carcinoma cell viability – HepG2, calcein-AM fluorescence, 48 h, basal, profiling panel (AID 1164). Also: test concentration not given here. Particulars: higher = more signal.
Experiment [4] can be described thus: compound effects on multiple myeloma cell viability – MM1S, calcein-AM fluorescence, 48 h, basal, profiling panel (AID 1165).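 Also: viability of MM1S multiple myeloma cells under basal unstimulated conditions; test concentration not given here.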 Particulars: higher = more signal.
Experiment [5] is described as follows: calcein-AM signal in unstimulated myeloma cells – cell-based, calcein-AM fluorescence, 48 h, PK04 Diversity Set, profiling panel (AID 1166).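 Also: cells grown under basal conditions without added stimulus; test concentration not given here.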 The conditions noted are these: RPMI8226 myeloma viability, higher = more signal.
The nature of experiment [6]: JC-1 mitochondrial signal, unstimulated HepG2 cells – cell-based, JC-1 fluorescence, 24 h, 100 nL compound, profiling panel (AID 1167). Also: test concentration not given here. The conditions noted are these: HepG2 mitochondrial potential, higher = more signal.
The nature of experiment [7]: JC-1 mitochondrial signal, unstimulated adipocytes – cell-based, JC-1 fluorescence, 3T3-L1 adipocytes, 24 h, 100 nL compound, profiling panel (AID 1168). Also: test concentration not given here. Particulars: JC-1 mitochondrial fluorescence, higher = more signal, called active from +8 up or from −8 down.
Experiment [8] in a line: JC-1 mitochondrial signal, unstimulated myeloma cells – cell-based, JC-1 fluorescence, RPMI8226, 24 h, 100 nL compound, profiling panel (AID 1169). Also: test concentration not given here. The conditions noted are these: JC-1 mitochondrial potential fluorescence, higher = more signal.
The nature of experiment [9]: JC-1 mitochondrial signal, unstimulated MM1S myeloma – cell-based, JC-1 fluorescence, 24 h, 100 nL compound, profiling panel (AID 1170). Also: test concentration not given here. The conditions noted are these: MM1S mitochondrial potential, higher = more signal.
Experiment [10] in a line: resazurin metabolic signal in A549 cells – cell-based, resazurin fluorescence, 24 h, PK04 Diversity Set, profiling panel (AID 1171). Also: test concentration not given here. Particulars: A549 viability, higher = more signal, called active from +8 up or from −8 down. Background: Alamar Blue is a resazurin reagent that responds to reducing activity.
Experiment [11] can be described thus: resazurin metabolic signal in HepG2 cells – cell-based, resazurin fluorescence, 24 h, PK04 Diversity Set, profiling panel (AID 1172). Also: test concentration not given here. The conditions noted are these: HepG2 viability, higher = more signal.
Experiment [12] in a line: budding yeast growth changes without added modifier – OD600, strain BY4716, 24 h, basal condition, primary screen (AID 1173). Particulars: S. cerevisiae BY4716 growth, OD600, 24 h; higher = more signal, called active from +8 up or from −8 down.
A short description of experiment [13]: viability profiling in MM1S myeloma cells – cell-based, resazurin fluorescence, basal, 24 h, PK04 Diversity Set, profiling panel (AID 1174). Also: test concentration not given here. The conditions noted are these: higher = more signal, called active from +8 up or from −8 down.
For experiment [14], the target named is Dihydroorotate dehydrogenase (quinone), mitochondrial (Plasmodium falciparum (isolate 3D7)) (UniProt Q08210). The experiment can be described thus: inhibition of P. falciparum DHODH – biochemical, C-terminal His tag, absorbance 600 nm, primary screen (AID 1175).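 Also: recombinant parasite enzyme with a five histidine tag at its C terminus; test concentration not given here.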 The conditions noted are these: PfDHODH enzyme, DCIP absorbance 600 nm; higher = more signal, called active from +8 up or from −8 down.

Experiment [15] in a line: inhibition of PAO1 biofilm formation – strain PAO1, LB-PBS medium, absorbance 600 nm, primary screen (AID 1176). Also: test concentration not given here. Particulars: P. aeruginosa PAO1 growth/biofilm, A600, 12 h; higher = more signal.
Experiment [16] can be described thus: growth modulation of vineyard yeast isolate – strain RM11-1a, OD600, basal, 24 h, primary screen (AID 1177).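 Also: cultures grown under basal conditions with no added stressor; test concentration not given here.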 The conditions noted are these: S. cerevisiae RM11-1a growth, OD600, 24 h; higher = more signal, called active from +8 up or from −8 down.
A short description of experiment [17]: growth of efflux-deficient E. coli DRC39 – strain DRC39, OD650, 24 h, E. coli filamentation inducers, primary screen (AID 1178).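 Also: growth measured as culture turbidity by optical density at 650 nm; test concentration not given here.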 Particulars: E. coli DRC39 acrAB, higher = more signal, called active from +8 up or from −8 down.
Experiment [18] is described as follows: growth of efflux-deficient E. coli DRC39 – strain DRC39, OD650, 48 h, E. coli filamentation inducers, primary screen (AID 1179).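 Also: screen aims at cell division blockers that make cells filament.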 Particulars: E. coli DRC39 delta-acrAB growth, higher = more signal, called active from +8 up or from −8 down.
Experiment [19] in a line: viability profiling in RPMI8226 myeloma cells – cell-based, resazurin fluorescence, basal, 24 h, PK04 Diversity Set, profiling panel (AID 1180).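 Also: RPMI8826 multiple myeloma cell line at 5000 cells per well; test concentration not given here.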 Particulars: higher = more signal.
Experiment [20] has as its target E3 ubiquitin-protein ligase XIAP (Homo sapiens) (UniProt P98170). The experiment can be described thus: small molecules binding XIAP protein – biophysical, small-molecule microarray, fluorescence 635 nm, primary screen (AID 1181).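 Also: score merges 667 nm emission and signal to noise over triplicate slides.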 Particulars: higher = more signal.

Sequence of Dihydroorotate dehydrogenase (quinone), mitochondrial (Plasmodium falciparum (isolate 3D7)) (Q08210 whole entry, looked up): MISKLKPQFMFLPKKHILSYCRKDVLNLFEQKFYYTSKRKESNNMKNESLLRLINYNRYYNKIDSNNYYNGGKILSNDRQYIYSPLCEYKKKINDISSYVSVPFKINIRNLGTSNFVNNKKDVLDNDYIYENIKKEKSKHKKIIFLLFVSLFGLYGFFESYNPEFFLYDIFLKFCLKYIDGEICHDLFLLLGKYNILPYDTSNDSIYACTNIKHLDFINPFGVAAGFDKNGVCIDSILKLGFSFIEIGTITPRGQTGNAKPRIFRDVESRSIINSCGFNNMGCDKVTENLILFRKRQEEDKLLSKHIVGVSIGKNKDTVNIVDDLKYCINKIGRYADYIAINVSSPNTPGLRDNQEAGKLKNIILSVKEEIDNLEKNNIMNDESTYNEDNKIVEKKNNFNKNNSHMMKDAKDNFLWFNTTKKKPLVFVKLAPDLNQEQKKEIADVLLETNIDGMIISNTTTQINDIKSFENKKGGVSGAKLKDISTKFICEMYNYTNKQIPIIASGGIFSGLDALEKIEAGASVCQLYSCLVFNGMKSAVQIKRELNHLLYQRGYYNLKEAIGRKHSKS
Sequence of E3 ubiquitin-protein ligase XIAP (Homo sapiens) (P98170 whole entry, looked up): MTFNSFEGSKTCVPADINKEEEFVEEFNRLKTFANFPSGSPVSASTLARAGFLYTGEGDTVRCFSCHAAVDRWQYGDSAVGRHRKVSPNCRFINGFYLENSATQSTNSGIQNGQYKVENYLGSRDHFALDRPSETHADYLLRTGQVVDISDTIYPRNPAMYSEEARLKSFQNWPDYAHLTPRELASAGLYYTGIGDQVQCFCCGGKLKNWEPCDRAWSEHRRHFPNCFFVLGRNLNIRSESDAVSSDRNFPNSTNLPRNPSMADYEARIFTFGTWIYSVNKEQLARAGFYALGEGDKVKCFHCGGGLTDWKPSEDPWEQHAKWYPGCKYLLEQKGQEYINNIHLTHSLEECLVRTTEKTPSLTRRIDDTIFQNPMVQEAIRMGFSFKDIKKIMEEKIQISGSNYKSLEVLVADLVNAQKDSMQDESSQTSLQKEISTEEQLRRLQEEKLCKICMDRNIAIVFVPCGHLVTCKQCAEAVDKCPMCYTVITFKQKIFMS

Turning to `[N-]=[N+]=NCc1ccccc1C[C@@]1(C(=O)O)N=C(c2ccc(OCCCO)cc2)O[C@@H]1c1ccccc1N=[N+]=[N-]`, the z-score is 0.593 in experiment [1]; 0.0001 in [2]; 0.435 in [3]; -1.52 in experiment [4]; -2.27 in [5]; -1.58 in [6]. The z-score is 0.428 (inactive) in experiment [7]; -0.898 in [8]; -1.31 in experiment [9]; -1.32 (inactive) in experiment [10]; 0.0549 in [11]; -1 (inactive) in [12]. In addition, the z-score in experiment [13] is -1.47 (inactive); in experiment [15], 0.755 (inactive); in [16] it was -0.268 (inactive); in experiment [17], 0.604 (inactive); in [18], 0.331 (inactive); in [19], -0.876. The composite z-score is 0.313 (inactive) in experiment [14] and 0.0524 in experiment [20].

Regarding `C#C[C@H](O[Si](C#Cc1ccccc1)(C(C)C)C(C)C)c1ccccc1`, the z-score in experiment [1] is -1.62; in [2], -0.653; in experiment [3] it was -1.47; in experiment [4], -2.94; in [5] it was -1.91; in experiment [6], -2.74. Besides, the z-score in experiment [7] is -0.448 (inactive); in experiment [8], -0.154; in experiment [9], -1.48; in experiment [10], -0.912 (inactive); in experiment [11], -0.271; in experiment [12], -17.7 (active). Besides, the z-score in experiment [13] is -0.633 (inactive); in experiment [15], 0.738 (inactive); in experiment [16] it was -11.8 (active); in experiment [17], -0.329 (inactive); in experiment [18] it was 0.127 (inactive); in experiment [19], -0.533. For the same compound, the results for the composite z-score in experiment [14] and in [20] were -0.203 (inactive) and 0.0049, respectively.

For the compound `O=C1c2ccccc2[C@@]2(Cc3ccccc3N(CC(F)(F)F)C2=O)[C@H](c2ccc(CO)cc2)N1C1CCCCC1`, the z-score was -0.449 in experiment [1]; 0.747 in experiment [2]; -0.0145 in experiment [3]; 0.129 in experiment [4]; -1.27 in [5]; -0.0304 in experiment [6]. Also, the z-score in experiment [7] was 0.701 (inactive); in [8], 1.06; in experiment [9], 0.933; in [10], 0.304 (inactive); in [11], -0.0665; in experiment [12], 0.713 (inactive). The z-score in [13] is 1.07 (inactive); in experiment [15], 0.379 (inactive); in [16] it was -0.572 (inactive); in experiment [17] it was 0.172 (inactive); in [18], -0.411 (inactive); in experiment [19], 0.748. Further, the composite z-score in experiment [14] was -24.3 (active); in experiment [20], -0.2.

With `CCCN1C(=O)[C@@]2(CCS(=O)(=O)c3ccccc3)N=C(c3ccc(OCCCO)cc3)O[C@H]2c2ccccc21`, the z-score in experiment [1] was -1.3; in experiment [2] it was 2.41; in experiment [3] it was -0.64; in experiment [4], -0.454; in experiment [5], -3.68; in experiment [6] it was 0.241. Also, the z-score in [7] is 0.535 (inactive); in experiment [8], -1.31; in experiment [9] it was -0.148; in [10], -1.33 (inactive); in experiment [11], -0.561; in experiment [12] it was 1.27 (inactive). Also, the z-score in experiment [13] is -1.03 (inactive); in experiment [15], 0.469 (inactive); in experiment [16], 1.56 (inactive); in [17], 0.861 (inactive); in experiment [18] it was 0.163 (inactive); in [19], -2.15. The composite z-score in experiment [14] was 2.02 (inactive); in experiment [20], -0.072.

Consider `CC(=O)NCCCC[C@@H]1NC(=O)[C@H]2C[C@@H](C(=O)NCCCCCCN(C)C)[C@@H](c3ccc(O)cc3)N2C1=O`, for which the z-score is -0.345 in experiment [1]; 1.03 in experiment [2]; -1.23 in [3]; -0.327 in [4]; -0.551 in experiment [5]; -0.755 in [6]. For the same compound, the z-score was 0.154 (inactive) in experiment [7]; 0.669 in experiment [8]; 0.116 in experiment [9]; -1.27 (inactive) in [10]; -0.666 in [11]; -0.191 (inactive) in experiment [12]. Further, the z-score in experiment [13] was -1.56 (inactive); in experiment [15] it was -0.0059 (inactive); in [16], -0.0236 (inactive); in [17], -1.04 (inactive); in experiment [18], -1.53 (inactive); in experiment [19], -1.28. Further, the composite z-score in [14] was -0.231 (inactive); in experiment [20], 0.217.

In the case of `COC(=O)Cn1c(C(=O)N2CCCC2)cc2c1C[C@H]1CN(C(=O)c3ccccc3)[C@@](Cc3ccc(OC)cc3)(C(=O)OC)[C@@H]21`, the z-score in [1] is -0.643; in experiment [2], -0.574; in experiment [3] it was 0.0447; in experiment [4], -1.72; in experiment [5] it was -2.24; in experiment [6] it was 1.49. Besides, the z-score was -1.1 (inactive) in experiment [7]; -0.623 in [8]; -1.95 in [9]; -1.09 (inactive) in experiment [10]; 0.101 in [11]; 1.5 (inactive) in experiment [12]. The z-score in experiment [13] was -2.14 (inactive); in experiment [15], 0.259 (inactive); in [16], 0.569 (inactive); in [17] it was -0.506 (inactive); in experiment [18], -0.031 (inactive); in [19] it was -2.1. Further, the composite z-score is -0.632 (inactive) in [14] and 0.311 in [20].

With `O=C1NC(=O)C2C1C=CC(C(O)C=Cc1ccc([N+](=O)[O-])cc1)N2Nc1ccccn1` (stereo not given), the z-score was 0.183 in experiment [1]; -1.49 in experiment [2]; 0.324 in [3]; -0.141 in [4]; -0.411 in experiment [5]; -0.249 in [6]. In addition, the z-score was -0.304 (inactive) in [7]; 0.412 in experiment [8]; 0.423 in experiment [9]; -0.355 (inactive) in experiment [10]; -0.629 in [11]; -0.203 (inactive) in experiment [12]. For the same compound, the z-score is -0.373 (inactive) in experiment [13]; 1.23 (inactive) in [15]; 0.086 (inactive) in experiment [16]; 0.195 (inactive) in [17]; -0.466 (inactive) in experiment [18]; -0.742 in experiment [19]. In addition, the figures for the composite z-score in experiment [14] and in experiment [20] were 0.643 (inactive) and 0.289, respectively.

Take `CC1=C([C@H](O)CCc2ccccc2)[C@H](CO)[C@@H]2C(=O)N(Cc3ccccc3)C(=O)[C@@H]2C1`: the z-score in experiment [1] is -0.286; in [2], -0.0776; in experiment [3], -0.352; in [4] it was -0.0162; in experiment [5], 0.445; in [6], 0.567. The z-score is 0.714 (inactive) in [7]; 0.331 in experiment [8]; -1.5 in experiment [9]; 0.76 (inactive) in experiment [10]; 0.325 in experiment [11]; -3.02 (inactive) in experiment [12]. The z-score in [13] was 0.169 (inactive); in experiment [15], 0.0694 (inactive); in experiment [16] it was 0.0743 (inactive); in [17], 1.6 (inactive); in experiment [18] it was 0.204 (inactive); in experiment [19] it was 0.308. Also, the figures for the composite z-score in experiment [14] and in experiment [20] were -1.68 (inactive) and 0.201, respectively.

With `CN(C)c1ccc(C(O)C2C=CC3C(=O)NC(=O)C3N2Nc2ccc(Cl)cc2Cl)cc1` (stereo not given), the z-score in experiment [1] is -0.602; in [2] it was 0.117; in experiment [3], -0.675; in experiment [4], 0.463; in experiment [5] it was -0.792; in experiment [6] it was -1.26. Also, the z-score was -1.06 (inactive) in experiment [7]; -0.752 in experiment [8]; 0.261 in experiment [9]; -0.555 (inactive) in [10]; -0.492 in experiment [11]; 0.454 (inactive) in experiment [12]. The z-score was -1.44 (inactive) in [13]; 0.683 (inactive) in experiment [15]; 0.839 (inactive) in experiment [16]; 0.221 (inactive) in [17]; 0.0462 (inactive) in experiment [18]; -1.44 in experiment [19]. Moreover, the composite z-score in experiment [14] was 0.438 (inactive); in experiment [20], 0.0914.
